Source: PubChem BioAssay
Pf Dd2 inh: qHTS Primary assay for Inhibitors of Plasmodium falciparum Dd2 growth in vitro. Potency, µM (series often up to 28.9 µM), for inactives: top-dose activity, negative = inhibition, usual class: inhibitors. AID 1347417, 2020. P. falciparum Dd2 growth, SYBR Green, 72 h. 120,000 tested, 4.3% active; active = well fitted inhibition curve with a large enough effect;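 note: plate controls were DMSO vehicle for no effect and reference drug for full effect; nearly all actives have a fitted effect of over 65% in size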
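Readout: SYBR Green fluorescence, 485 nm excitation, 535 nm emission, after ~16 h lysis at 37C. Before that, Dd2-infected red cells (2.5% hematocrit) grew 72 h with compound, 29 uM top final concentration.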
Numbers without * were called inactive; i = inactive; [ ] = dose if it differs, or a comment. The sample as a whole holds a higher share of hits than the screen did. Potency is the fitted concentration of half-maximal effect.

SMILES	Pf Dd2 inh
CCOc1ccc(Nc2oc(/C=C/c3ccc(OC)c(OC)c3)nc2C#N)cc1	i
CCc1c(C)sc2c1CCN(Cc1ccccc1)C2c1ccccc1 (configuration not stated)	4.5µM*
COc1ccccc1Cc1nc(-c2nnn3c2COC(c2ccc(Cl)cc2)C3)no1 (configuration not stated)	-22%
COc1ccc(CNC(=O)C2(c3ccc(NS(C)(=O)=O)cc3)CCCCC2)cc1	i
CC(C)CC(=O)N1CCC(Oc2nccnc2N(C)C)C1 (configuration not stated)	5%
CC(C)(C)C(=O)Nc1nc2c(s1)C[C@@H]1[C@](C)(CO)[C@H](O)CC[C@@]1(C)[C@@H]2CC(=O)NCc1ccco1	i
COC(=O)[C@@H](C)NC(=O)[C@H]1CN(C(=O)Nc2ccccc2)CCN1C(=O)NC(C)C	-2%[44.1 µM]
O=C1Nc2ccccc2C12CCN(Cc1cccnc1)C2 (configuration not stated)	-21%[44.1 µM]
CNC(=O)[C@@H]1C[C@H](n2cc(CN(C)C(=O)Nc3ccc(C)c(C)c3)nn2)CN1	2%
COc1ccc(OCc2ccc(-c3nc(C#N)c(N4CCCCC4)o3)o2)cc1	9%
Cc1ncsc1CN1CCCCCCNC(=O)[C@@H]2CCC[C@@H]21	-2%
COC(=O)C1=C(C)N(Cc2cccc(Cl)c2)C(=O)CC1c1ccccc1Cl (configuration not stated)	i
Cc1nn(-c2ccc(F)cc2)c(Oc2ccc(F)cc2F)c1CCC(=O)NCc1ccco1	i
CC[C@H]1CN(C(=O)c2ccc(F)cc2)CC[C@H]1CC(=O)NCc1ccccc1	-13%[44.1 µM]
C=CCNC(=O)c1cn2c(n1)CN([S+](=O)([O-])c1cccc(C(F)(F)F)c1)CC2	62%
COC(=O)CNC(=O)c1nc(-c2cccc(C(F)(F)F)c2)c2cnccn12	16%
Fc1ccc(-c2cnc([C@@H]3COCCN3Cc3ccncc3)[nH]2)cc1	i
Cc1ccc(CNC(=O)c2noc(-c3ccc4c(c3)OCO4)n2)cc1	i
Cc1cccc(CC(=O)Nc2c(C(=O)Nc3cccc(F)c3)oc3ccccc23)c1	i
O=C1CC(c2ccccc2)N(C(=O)CNC(=O)c2ccncc2)CCCCCCN1 (configuration not stated)	31%
C[C@]1(O)CCN(C(=O)c2ccc(-c3cnco3)cc2)C[C@@H]1O	0%
COc1ccc(C(=O)N2CCN(C(=O)COc3ccc(Br)cc3)CC2)cc1OC	36%
COc1cccc(C(=O)N2CCCCCC2c2nc(C)no2)c1 (configuration not stated)	9%
COCCn1ccc2c(C3=CCOCC3)nc(-c3cccc(O)c3)cc21	i
COc1ccc(N2CCN(S(=O)(=O)c3cc(Br)cc4c3N(C(=O)C3CC3)CC4)CC2)cc1	i
SMILES	Pf Dd2 inh
COc1ccc(-c2ccc3nnc(CNC(=O)c4ccco4)n3n2)cc1	i
C1CC(N2CC(OCC3CC3)C23CCOCC3)CCN1 (configuration not stated)	-1%
Cn1nc(C(=O)Nc2ccc(F)c(Cl)c2)c2c1-c1ccccc1S(=O)(=O)C2	8.9µM*
CCCC(=O)N1CCc2cc(OC)c(OC)cc2C1COc1ccc2c(C)cc(=O)oc2c1 (configuration not stated)	7.1µM*
Cc1ccc2c(c1)N1C(=O)OC[C@@H]1CCN(CC1CC1)C2	i
Cc1cccc(-c2nc3c4ccccc4nc(NCc4ccc(F)cc4)n3n2)c1	-16%
COc1cc2c(cc1OC)C(CNC(=O)C1CCCC1)N(C(=O)Nc1cccc(C)c1)CC2 (configuration not stated)	11µM*
CC(C)c1ccc(NC(=O)C(Cc2ccccc2)n2cccc2)cc1 (configuration not stated)	i
CN1CCC(OC2CCN(S(=O)(=O)c3ccc(F)cc3F)CC2)CC1	-3%
CC(C)(C)CN[C@@H](Cn1ccc(=O)[nH]c1=O)C(=O)O	17%[44.1 µM]
Cc1cccc(Cn2nc(-c3cccnc3)nc2C2(C(N)=O)CC2)c1	11%
Cc1ccc(-c2noc([C@@H]3Cc4nc[nH]c4CN3C(=O)CCC(=O)O)n2)cc1	-15%[44.1 µM]
O=C(N[C@H]1CO[C@H]2[C@@H]1OC[C@@H]2n1cc(CC2CCCCC2)nn1)C1CC1	-3%[44.1 µM]
COc1cccc(CN2C[C@@H](CO)[C@H](c3ccccn3)C2)c1OC	-27%
C=CCNC(=O)CCc1c(C)nn(-c2ccc(F)cc2)c1Oc1ccccc1	7.9µM*
Cc1nnc(N2CCCC(C(=O)NCc3ccccc3)C2)c2nn(-c3ccccc3)c(C)c12 (configuration not stated)	29%
Cc1ccc(CN2C(=O)NC3(CCCN(C(=O)c4cc(F)ccc4F)C3)C2=O)cc1 (configuration not stated)	-20%
O=C1CC2(CCN(Cc3ccc(C(F)(F)F)cc3F)C2)C(=O)N1 (configuration not stated)	-8%
CC(=O)c1ccccc1OCC(O)Cn1c(CO)nc2ccccc21 (configuration not stated)	i
Cc1noc(C)c1CC(=O)N1CCC2(CC1)CN([S+](C)(=O)[O-])Cc1ccccc1O2	-6%
Cc1ccc2c(C(=O)N3CCN(C4CCCCC4)CC3)cc(NC(=O)C(C)C)cc2n1	0%
CN1C(=O)C(CC(=O)NC2CCCCC2)Sc2ncccc21 (configuration not stated)	-1%
CCN(CC)C(=O)c1sc2c(c1C)c(=O)n(CCc1ccccc1)c(=O)n2Cc1ccc(F)cc1Cl	10µM*
CCCNC(=O)[C@@H]1Cc2cn(Cc3nccn3C)c3cccc(c23)[C@H](CC(C)C)N1	10µM*
O=C1N2CCCC2CN1C1CCN(Cc2ccc(OC(F)(F)F)cc2)CC1 (configuration not stated)	-1%
SMILES	Pf Dd2 inh
CCCNC(=O)N[C@@H]1CCC[C@@H](C(=O)NCc2cc(F)cc(F)c2)CC(=O)N(C)C1	5%[44.1 µM]
COCc1ccc2c(c1)c(OC(C)(C)C(=O)N1CCOCC1)nn2Cc1cccnc1	-19%[44.1 µM]
NC1CCCN(Cc2ccccc2F)C1 (configuration not stated)	-20%
Cc1ccc(-c2nnc(Nc3cccc(Br)c3)c3ccccc23)cc1S(=O)(=O)N1CCN(C)CC1	7.9µM*
Cc1ccc(NC(=O)Cn2c(-c3ccccc3)nc(C)cc2=O)c(C)c1	i
CC(C)c1ccc(C2N=C(N)Nc3nc4ccccc4n32)cc1 (configuration not stated)	3.2µM*
CCc1nc2c(c(-c3ccc(Cl)cc3)n1)CN(C(C)=O)CC2	3%[44.1 µM]
COc1ccc(CN2CCN(c3nc4ccccc4o3)CC2CCO)c(F)c1 (configuration not stated)	-8%
Cc1noc(C)c1[S+](=O)([O-])N1CCC2(CC1)Cc1ccccc1NC2=O	-11%
CCN1CCN(C(=O)c2cc(-c3ccccc3)cn2C)CC1	2%
OC1(CN2CCCCC2)CCN(Cc2cccc(F)c2F)C1 (configuration not stated)	i
Cc1cccc(C(=O)N2CCCCCCNC(=O)CC2)c1	-14%
CN1CCN([C@H]2[C@@H]3OC[C@@H](O3)[C@@H](NC(=O)Nc3ccc(F)cc3)[C@@H]2O)CC1	-10%[44.1 µM]
Cc1ccn2c(Nc3ccccc3C)c(-c3ccccn3)nc2c1	3.2µM*
CC(=O)N1CCCC(c2nc(CCOCC3CC3)no2)C1 (configuration not stated)	-10%
CCOc1ccc(CCNC(=O)C2CCCN(c3nnc(C)c4c(C)n(-c5ccccc5)nc34)C2)cc1 (configuration not stated)	7.9µM*
COc1ccccc1-c1cnc(Nc2ccc(CN3CCN(C)CC3)cc2)c2c1CCO2	7.1µM*
CCC1CCCCN1CCCNC(=O)c1c(O)nc2ccccn2c1=O (configuration not stated)	-5%
Cc1ccccc1CN1C(=O)c2ccccc2Sc2ccc(C(=O)OCc3ccco3)cc21	8.9µM*
